Reference: ChEMBL document CHEMBL4513146, “CO-ADD screening of Karazin Kharkiv National University (Ukraine) compounds”
Potency and affinity values are given separately.

Tests used:
[1] = tested on: Klebsiella pneumoniae; settings: Concentration 32 ug.mL-1;; ASSAY_TEST Inhibition of Bacterial Growth; detection method Absorption (OD600); MEDIA CAMHB; plate type 384well; NBS; CORNING #3640; time 18 hr
[2] = tested on: Candida albicans; settings: Concentration 32 ug.mL-1; ASSAY_TEST Inhibition of Fungal Growth; detection method Absorption (OD530)
[3] = tested on: Cryptococcus neoformans; settings: Concentration 32 ug.mL-1; ASSAY_TEST Inhibition of Fungal Growth; detection method Resazurin; Absorption (OD600-OD570); plate type 384well; NBS; CORNING #3640

SMILES: Cc1ccc(NC(=O)Cn2c(=O)c3nnc(C(C)C)n3c3ccccc32)cc1F
- Inhibition [1]: 13.19%
- Inhibition [2]: 0.6%
- Inhibition [3]: -30.05%

SMILES: COc1cccc(NC(=O)Cn2nc3c(Oc4cccc(OC)c4)nccn3c2=O)c1
- Inhibition [1]: 3.74%
- Inhibition [2]: 3.44%
- Inhibition [3]: -0.95%

SMILES: CC(C)(C)Sc1ccc2nn(CC(=O)Nc3ccccc3C(F)(F)F)c(=O)n2n1
- Inhibition [1]: 13.7%
- Inhibition [2]: 0.56%
- Inhibition [3]: -20.81%

SMILES: Cc1ccc(NC(=O)c2ccc3nnc(SCC(=O)Nc4ccc(Br)cc4)n3c2)cc1
- Inhibition [1]: 8.72%
- Inhibition [2]: 1.55%
- Inhibition [3]: -17.05%

SMILES: COc1ccccc1N1CCN(C(=O)CSc2nnc3c(=O)n(-c4ccccc4)ccn23)CC1
- Inhibition [1]: 9.27%
- Inhibition [2]: 1.3%
- Inhibition [3]: -12.92%

SMILES: Cc1nnc2c(=O)n(CC(=O)Nc3cccc(F)c3)c3ccccc3n12
- Inhibition [1]: 11.8%
- Inhibition [2]: 1.2%
- Inhibition [3]: -2.05%

SMILES: COc1ccc(-c2cc3c4nn(CC(=O)Nc5c(C)cc(C)cc5C)c(=O)n4ccn3n2)cc1
- Inhibition [1]: 6.07%
- Inhibition [2]: -1.73%
- Inhibition [3]: -15.2%

SMILES: O=C(Cn1nc2c(N3CCOCC3)nccn2c1=O)Nc1ccc(Cl)cc1F
- Inhibition [1]: 19.61%
- Inhibition [2]: 2.13%
- Inhibition [3]: -2.72%

SMILES: COc1ccccc1Cn1c(=O)c2sccc2n2c(=O)n(Cc3ccc(Br)cc3)nc12
- Inhibition [1]: 3.07%
- Inhibition [2]: -0.38%
- Inhibition [3]: -8.06%

SMILES: CCOc1ccc(C(=O)CSc2nnc3c(=O)n(-c4ccc(OCC)cc4)ccn23)cc1
- Inhibition [1]: 14.22%
- Inhibition [2]: 5.82%
- Inhibition [3]: -6.09%

SMILES: CCc1ccccc1NC(=O)Cn1nc2c(SCc3ccc(Cl)cc3)nccn2c1=O
- Inhibition [1]: 13.77%
- Inhibition [2]: 2.88%
- Inhibition [3]: -20.04%

SMILES: COc1ccc(NC(=O)CSc2nnc3c(=O)n(-c4cccc(OC)c4)ccn23)cc1
- Inhibition [1]: 5.61%
- Inhibition [2]: 2.12%
- Inhibition [3]: -13.19%

SMILES: CCCCn1c(=O)c2sccc2n2c(=O)n(CC(=O)c3ccc(OC)cc3)nc12
- Inhibition [1]: 1.02%
- Inhibition [2]: 4.16%
- Inhibition [3]: -36.83%

SMILES: Cc1ccc(Oc2nc3ccccc3n3c(=O)n(CC(=O)Nc4ccccc4C(F)(F)F)nc23)cc1
- Inhibition [1]: 13.52%
- Inhibition [2]: 1.1%
- Inhibition [3]: -22.18%

SMILES: O=C(Cn1nc2ccc(SCc3ccc(Cl)cc3)nn2c1=O)Nc1ccc2c(c1)OCO2
- Inhibition [1]: 15.3%
- Inhibition [2]: 22.84%
- Inhibition [3]: -22.42%

SMILES: Cc1nnc2ccc(S(=O)(=O)N(Cc3ccc(F)cc3)c3cc(F)cc(F)c3)cn12
- Inhibition [1]: 9.19%
- Inhibition [2]: 0.51%
- Inhibition [3]: -14.68%

SMILES: O=C(CCc1nnc2c(N3CCCCC3)nc3ccccc3n12)NCc1ccc2c(c1)OCO2
- Inhibition [1]: 14.18%
- Inhibition [2]: 10.16%
- Inhibition [3]: -25.55%

SMILES: Cc1cc2nn(CC(=O)Nc3ccc(Cl)cc3)c(=O)n2c(Nc2ccc(F)c(C)c2)n1
- Inhibition [1]: 19.07%
- Inhibition [2]: 3.54%
- Inhibition [3]: -11.52%

SMILES: CC(C)c1ccc(NC(=O)Cn2nc3ccc(SCc4ccc(Cl)cc4)nn3c2=O)cc1
- Inhibition [1]: 6.44%
- Inhibition [2]: 14.48%
- Inhibition [3]: -27.26%

SMILES: CCc1ccc(NC(=O)CSc2nnc3c(=O)n(-c4ccccc4)ccn23)cc1
- Inhibition [1]: 10.7%
- Inhibition [2]: 2.07%
- Inhibition [3]: -14.31%

SMILES: Cc1ccc(Oc2nccn3c(=O)n(CC(=O)Nc4ccc(Br)cc4F)nc23)cc1
- Inhibition [1]: 2.41%
- Inhibition [2]: 2.18%
- Inhibition [3]: -6.11%

SMILES: Cc1ccc(-c2cc3c4nn(CC(=O)Nc5ccccc5F)c(=O)n4ccn3n2)cc1C
- Inhibition [1]: 6.53%
- Inhibition [2]: -0.75%
- Inhibition [3]: -15.58%

SMILES: Cc1oc(-c2ccccc2)nc1CSc1nc2ccccc2n2c(C)nnc12
- Inhibition [1]: 7.15%
- Inhibition [2]: 9.66%
- Inhibition [3]: -6.62%

SMILES: CCCCOc1ccc(-c2cc3c4nnc(SCC(=O)NCc5ccc(C)cc5)n4ccn3n2)cc1
- Inhibition [1]: 3.76%
- Inhibition [2]: 12.04%
- Inhibition [3]: -14.64%

SMILES: COC(=O)c1cccc(NC(=O)Cn2nc3c(N4CCCCCC4)nccn3c2=O)c1
- Inhibition [1]: 3.15%
- Inhibition [2]: 2.05%
- Inhibition [3]: -12.46%

SMILES: CCOc1ccc(-n2ccn3c(SCC(=O)NCc4ccccc4Cl)nnc3c2=O)cc1
- Inhibition [1]: 10.62%
- Inhibition [2]: 2.57%
- Inhibition [3]: -15.06%

SMILES: Cc1nnc2c(S(=O)(=O)N(Cc3cccc(Cl)c3)c3ccc(F)c(F)c3)cccn12
- Inhibition [1]: 3.16%
- Inhibition [2]: 2.06%
- Inhibition [3]: -7.4%
